Records with an inconclusive call do not appear. Activity calls are given as the source filed them. The call rests on the fitted dose curve; in most records, active means well fitted inhibition curve with a large enough effect; inconclusive means small, poorly fitted or top-dose-only effect; inactive means no such curve, though single readings can be large or run the other way.
Assay: InCell qHTS Assay for Inhibitors of the mTORC1 Signaling Pathway in MEF (Tsc2-/-, p53-/-) Cells: Hit Validation;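 further: phospho-S6 Ser235/236 signal normalized to propidium iodide cell count per well; nearly all actives have a fitted effect of over 75% in size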
Settings: phospho-rpS6 immunofluorescence, 24 h; activity change, negative = inhibition: at 38.3 µM (top of the series)
Potency means the concentration at half of the fitted maximal effect.

| SMILES | activity change, negative = inhibition | Potency |
| --- | --- | --- |
| O=C(c1ccc(CS(=O)c2ccccc2Cl)o1)N1CCN(c2cccc(C(F)(F)F)c2)CC1 (stereo not drawn) | -28.2% | – |
| COc1cc(C(=O)Nc2ccc(NC(=O)c3ccc(C(C)(C)C)cc3)cc2)cc(OC)c1OC | -100% | – |
| CCOC(=O)c1c(NC(=O)c2ccc(S(=O)(=O)N(C)C)cc2)sc2c1CCN(C)C2 | -26.7% | – |
| Cc1cc(Cl)ccc1NC(=O)CN1C(=O)C(=O)c2ccccc21 | -16% | – |
| O=c1c(-c2cc(-c3ccc(F)cc3)nc3c2COc2ccc(Cl)cc2-3)coc2ccc(F)cc12 | -100% | – |
| CCOC(=O)C(Cc1c[nH]c2ccccc12)NC(=O)COc1ccc(Cl)cc1 (stereo not drawn) | -100% | – |
| Cc1ccc2c(c1)C(=O)C(=O)N2Cc1ccc(OC(C)C)cc1 | -16.8% | – |
| Cc1cc(C)c(NC(=O)Cn2c(=O)n(Cc3ccc(C(=O)NCc4ccc5c(c4)OCO5)cc3)c(=O)c3ccccc32)c(C)c1 | – | 3.29 µM (active) |
| COc1cccc(-n2c(-c3ccc(C)cc3)cc3c2CC(C)(C)CC3=O)c1 | -6.41% | – |
| Cc1ccccc1Oc1nc2ccccn2c(=O)c1/C=C(\C#N)c1nc2ccccc2[nH]1 | -100% | – |
| CS(=O)(=O)c1ncc(Cl)c(C(=O)N(Cc2ccc(Cl)cc2)Cc2ccco2)n1 | – | 3.29 µM (active) |
| CC(C)N(C(=O)Cn1cc(S(=O)(=O)Cc2ccc(Cl)cc2)c2ccccc21)C(C)C | -100% | – |
| CCNS(=O)(=O)c1cc(-c2nnc(Nc3cccc(C(F)(F)F)c3)c3ccccc23)ccc1C | -100% | – |

Source: PubChem BioAssay AID651791 (National Center for Advancing Translational Sciences (NCATS), 2012)
